# CatL inh: blocks human cathepsin L protease activity; P07711; purified cathepsin L, fluorogenic substrate, fluorescence; inhibition, %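 (tested at 10 µM)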; 58,000 compounds, 0.17% hits; AID 460; in the data active means inhibition above about 45%;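 further: 0% = enzyme with no compound and 100% = no enzyme blank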
# CatB inh: inhibitors of human cathepsin B; purified cathepsin B, fluorogenic substrate, fluorescence; P07858; AID 453; 63,000 compounds, 0.1% hits; inhibition, %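 (tested at 10 µM)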; in the data active means inhibition above about 21%;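 further: 0% = enzyme with no compound and 100% = no enzyme blank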
# C1s inh: blocks human complement C1s protease activity; purified C1s, fluorogenic AMC substrate, pooled mixtures; mean inhibition % of two 10-compound mixtures (active compounds read high), % at 5 µM (by protocol); 62,000 compounds, 0.16% hits;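 active means inhibition above 20% in each of the two 10-compound mixture wells holding the compound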;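 further: 0% = enzyme wells lacking compound mixture and 100% = no-enzyme blank wells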
# CatB mix inh: human cathepsin B inhibition by mixtures. P07858. Purified cathepsin B, AMC dipeptide fluorescence, compound mixtures. inhibition, %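 (ten-compound pools at 5 µM per compound and 50 µM total)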. 62,000 compounds, 0.06% hits. AID 488; in the data active means inhibition above about 22%, passing the limit was not always enough; inconclusive means no clear call, values can overlap the other calls;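 further: 0% = enzyme without compound and 100% = no enzyme blank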
# CatS inh: inhibitors of human cathepsin S | 62,000 compounds, 0.06% hits | recombinant cathepsin S, AMC dipeptide fluorescence, pooled mixtures | inhibition, %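 (tested at 5 µM per compound within 10-compound mixtures)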 | AID 501; in the data active means inhibition above about 32%, passing the limit was not always enough; inconclusive means no clear call, values can overlap the other calls;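 further: 0% = enzyme without compound and 100% = blank without enzyme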
# Target sequence (P25774 115-331 limits assumed): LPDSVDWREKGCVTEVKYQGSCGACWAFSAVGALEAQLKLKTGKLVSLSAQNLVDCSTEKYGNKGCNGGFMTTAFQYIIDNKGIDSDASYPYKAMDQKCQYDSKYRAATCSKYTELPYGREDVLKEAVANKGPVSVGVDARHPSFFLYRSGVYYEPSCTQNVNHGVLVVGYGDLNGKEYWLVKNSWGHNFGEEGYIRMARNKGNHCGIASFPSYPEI
# CatG inh: inhibitors of human cathepsin G. P08311. purified enzyme, AMC-tetrapeptide fluorescence, pooled mixtures. inhibition, % at 5 µM (by protocol). 62,000 compounds, 0.2% hits;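 active means inhibition above 20% in each of the two mixture wells holding the compound; inactive means inhibition of 20% or less in either well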;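 further: 0% = enzyme control without mixture and 100% = blank lacking enzyme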
# Target sequence (P08311 21-244 limits assumed): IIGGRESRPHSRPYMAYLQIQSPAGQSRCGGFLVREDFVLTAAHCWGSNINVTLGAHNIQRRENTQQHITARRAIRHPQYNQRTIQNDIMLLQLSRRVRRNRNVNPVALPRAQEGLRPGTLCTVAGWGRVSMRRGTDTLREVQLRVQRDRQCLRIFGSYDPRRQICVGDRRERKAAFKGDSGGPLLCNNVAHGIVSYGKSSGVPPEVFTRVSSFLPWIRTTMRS
# * marks the source's active call; other numbers are inactive results; ? = inconclusive; / = not tested or not shown. Rows were chosen to be rich in hits. Some 0.58% of all compounds tested hit in one or more screens of this group.
SMILES,CatL inh,CatB inh,C1s inh,CatB mix inh,CatS inh,CatG inh
O=c1oc(-c2ccco2)nc2ccccc12,0,3,48*,-8,-1,74*
Cc1sc2ncnc(OCC(=O)N3CCN(S(=O)(=O)c4ccccc4)CC3)c2c1C,-6,0,-1,-3,2,4
CN1CCN(Cc2nc3c(c(=O)n(C)c(=O)n3C)n2CCc2ccccc2)CC1,9,14,45,4,11,12
Cc1cc(C)n2nc(SCc3cc(=O)n4c(C)cccc4n3)nc2n1,/,5,16,5,-2,12
COCCCNC(CC(=O)Nc1ccccc1C(=O)OC)C(=O)O (centres undefined),14,7,22*,5,-2,14
O=C(N1CCOCC1)N1CCC(NC(=O)C23CC4CC(CC(C4)C2)C3)CC1,-1,-4,2,5,-7,4
CCC(CO)NC(=O)c1cccc(S(=O)(=O)N2c3ccccc3CC2C)c1 (centres undefined),14,7,-10,-1,21,-7
O=C(CCCCn1c(=O)[nH]c2ccsc2c1=O)NCc1cccnc1,-1,0,13,25*,2,27
CC(C)C(CC(=O)N1CCCCC1)C1CCOC(C)(C)C1 (centres undefined),4,0,-11,32,-4,28*
Cc1ccc(NS(=O)(=O)c2cc(C(=O)N3CCOCC3)ccc2C)cc1C,1,0,21*,3,6,14
CCOc1nc(C#N)nc(N2CCCCC2)n1,59*,15,-3,11,37*,-4
[O-]/[N+](=C\c1ccncc1)c1ccc(Br)cc1,5,2,8,-4,4,-2
CCc1nc2ccccc2n(CC)c1=O,7,3,-23,-5,5,0
Cc1nn(-c2ccccc2)c(OC(=O)c2cccs2)c1S(=O)(=O)c1ccccc1,12,0,-24,-5,8,-1
Cc1ccc(C)c(/C(O)=C2\C(=O)C(=O)N(CCCN(C)C)C2c2cccnc2)c1 (centres undefined),11,3,17,-1,-1,20
CC(=O)Nc1cccc(-c2nc3ccccc3c(=O)o2)c1,-10,1,22,-3,-2,65*
CC(C)=CCSc1nnc([C@@H](NC(=O)OC(C)(C)C)C(C)C)o1,4,1,-9,-3,17,1
Cc1ccsc1/C=c1\sc2ncnn2c1=O,-8,2,11,5,-7,43*
COc1ccc(N2CCN(S(=O)(=O)/C=C/c3ccccc3)CC2)cc1,12,-6,-27,6,3,1
Fc1cccc(Cl)c1CSc1nnc(COc2cccc3cccnc23)o1,12,2,-3,0,10,-3
CC(C)C[C@H](N)c1nnc(S(=O)(=O)Cc2cccc(F)c2)o1,46*,6,-11,2,15,3
CC(C)[C@H](NC(=O)OC(C)(C)C)c1nnc(S(=O)(=O)Cc2c(F)cccc2Cl)o1,31,11,13,19,-3,38*
O=C1CC(C(=O)NCc2ccccc2)N=C(N2CCCCC2)N1 (centres undefined),8,3,3,0,6,-3
COc1cc(NC(=O)c2csc3c2CCCC3)ncn1,-9,4,38,2,-2,34*
O=C(c1ccco1)N1CCN(S(=O)(=O)c2ccc(S(=O)(=O)NC3CCCCC3)cc2)CC1,-1,1,71*,3,0,9
SMILES,CatL inh,CatB inh,C1s inh,CatB mix inh,CatS inh,CatG inh
CCN1C(=O)c2ccccc2S(=O)(=O)c2ccc(C(=O)NCc3cccnc3)cc21,10,3,38,5,17,-10
Nc1cc(OC(=O)c2cccs2)nn1S(=O)(=O)c1ccccc1,3,76*,23,69*,-2,32*
CN1CCN(S(=O)(=O)c2ccc(N3CCN(S(=O)(=O)/C=C/c4ccccc4)CC3)nc2)CC1,91*,9,3,3,15,-9
Cc1nn(C)c(C)c1NC(=O)c1ccnn1C,9,5,21*,4,-2,15
CCn1c(=O)c(C(C)=O)nc2ccccc21,2,-4,22*,4,0,15
Cc1cc(NC(=O)c2cc3nc(C4CC4)cc(C(F)(F)F)n3n2)no1,12,6,22*,1,10,14
CCOC(=O)Cn1c(-c2nonc2NC(=O)c2ccccc2F)nc2ccccc21,-14,2,8,0,-4,6
Cc1[nH]c(=O)[nH]c(=O)c1CSc1nnc([C@@H](NC(=O)OC(C)(C)C)C(C)C)o1,-2,-1,3,-4,0,10
CCOC(=O)CSc1nc(-c2cccs2)nc2c1c(=O)n(C)c(=O)n2C,/,3,-5,2,39,-2
Cc1sc2nc(-c3ccco3)oc(=O)c2c1C,6,0,32*,7,2,11
O=C(CCS(=O)(=O)c1cccc2nonc12)N1CCN(c2ccc(F)cc2)CC1,-4,4,-12,1,-4,-1
Cc1ccccc1CS(=O)(=O)c1nnc([C@H](CC(C)C)NC(=O)OC(C)(C)C)o1,15,7,15,9,-3,21*
Cc1occc1C(=O)n1nnc2ccccc21,24,11,-19,-3,7,10
COc1cccc(C(=O)Oc2cc(N)n(S(=O)(=O)c3ccc(C)cc3)n2)c1OC,16,13,5,9,12,17
Cc1cc(C)c2c(=O)n(CC(=O)NCCCN3CCN(c4ccccc4F)CC3)sc2n1,65*,3,14,7,6,10
COc1ccc(C(=O)CSc2nc(C)cc(=O)[nH]2)cc1,4,2,13,3,-11,12
O=C(NC1CCCC1)C(c1ccco1)N(Cc1ccccc1)C(=O)c1csnn1 (centres undefined),2,-1,20,6,8,8
Cc1cc(C)c2c(=O)n(CC(=O)NCCCN3CCOCC3)sc2n1,12,2,14,5,2,6
COc1ccc(-n2c(Cc3cccn3C)nnc2SCC(=O)NCc2ccccc2Cl)cc1,101*,0,-40,0,0,8
O=c1/c(=C/c2cccc3ccccc23)sc2ncnn12,15,5,-36,0,15,-8
Cc1ccc(NS(=O)(=O)c2cc(C(=O)N3CCN(C)CC3)ccc2C)cc1,-14,1,13,2,-13,6
Cn1cccc1Cc1nnc(SCC(=O)Nc2ccc(F)cc2)n1-c1ccc(F)cc1,13,1,-59,-10,-9,1
CC(C)(C)OC(=O)N[C@@H](Cc1ccccc1)c1nnc(S(=O)(=O)Cc2cccc(F)c2)o1,31,4,-7,3,-3,63*
COc1ccc(N(CC(=O)Nc2cccc(C)c2C)S(=O)(=O)c2c(C)n[nH]c2C)cc1,12,62*,-1,1,3,1
CCOc1ccc(NC2=NC(C(=O)NCc3ccccc3)CC(=O)N2)cc1 (centres undefined),55*,-6,4,-4,8,4
CCC(=O)Nc1cccc(-c2nc3ccccc3c(=O)o2)c1,1,1,37*,4,-1,59*
O=C(Oc1oc(-c2ccco2)nc1C=Nc1ccccc1)c1ccco1,18,22*,14,11,2,11
Cn1cccc1Cc1nnc(SCC(=O)NCC2CCCO2)n1-c1ccc(F)cc1 (centres undefined),46*,1,16,8,23,10
CN1CCN(S(=O)(=O)c2ccc(Br)s2)CC1,97*,3,-2,1,9,-3
